Reference: PubChem BioAssay AID588726 (The Scripps Research Institute Molecular Screening Center, 2011)
In all, about 360,000 compounds went through this assay and about 8,200 (2.3%) were called active. The sample holds actives, similar compounds and a random draw of the others, so the mix is not that of the screen. Unmarked numbers belong to inactive results. Rule as the data show it: active = inhibition above about 27%; inactive = the rest.

Each compound was assayed against Fructose-bisphosphate aldolase (Mycobacterium tuberculosis (strain ATCC 25618 / H37Rv)) (UniProt P9WQA3) (assay: M. tuberculosis aldolase activity blockers – biochemical, fluorescence, strain H37Rv, primary screen (AID 588726;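 also: 0% = vehicle and 100% = reference inhibitor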)). Settings: purified M. tuberculosis FBA, fluorescence read-out, at 1 µM, hits give high values.
Fructose-bisphosphate aldolase (Mycobacterium tuberculosis (strain ATCC 25618 / H37Rv)), sequence (P9WQA3 whole entry, looked up): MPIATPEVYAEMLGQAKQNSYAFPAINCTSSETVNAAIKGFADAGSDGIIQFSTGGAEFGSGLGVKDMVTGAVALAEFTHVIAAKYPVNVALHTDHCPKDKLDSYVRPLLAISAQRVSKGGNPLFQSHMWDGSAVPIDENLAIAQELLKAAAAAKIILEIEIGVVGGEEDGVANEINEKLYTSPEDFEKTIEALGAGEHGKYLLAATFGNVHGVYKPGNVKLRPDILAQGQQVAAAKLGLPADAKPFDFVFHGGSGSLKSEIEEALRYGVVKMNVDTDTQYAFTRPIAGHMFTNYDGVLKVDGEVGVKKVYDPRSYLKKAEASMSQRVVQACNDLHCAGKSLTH
In the case of `COc1ccc(CCNC(=O)COc2cc(C)cc3oc(=O)c(C)c(C)c23)cc1OC`, the inhibition is reported as 2.14%.
`O=C(NCCc1ccccc1)C(=O)NCC1OCCN1S(=O)(=O)c1cccs1` (stereo unspecified) showed an inhibition of 0.89%.
With `COc1cccc(NC(=O)c2cc(S(=O)(=O)N3CCc4ccccc43)cn2C)c1` the inhibition was -0.54%.
For `CCOC(=O)c1[nH]c2ccc(C)cc2c1N=C(C)N(C)C`, the inhibition was 1.43%.
Work on `CC1CCCCC1NC(=O)CO/N=C/c1ccc(OC(F)F)cc1` (stereo unspecified) yielded an inhibition of -0.83%.
`CCCCNC(=O)c1ccc(-n2c(=S)[nH]c3ccccc3c2=O)cc1` was tested, and the inhibition was -2.52%.
For `Cc1ccc(C(=O)c2coc3ccc(O)c(CN(C)C)c23)cc1`, the inhibition was -0.7%.
Work on `O=C(NCCCn1ccnc1)C1CCCN(S(=O)(=O)c2cc(Cl)ccc2Cl)C1` (stereo unspecified) yielded an inhibition of -0.78%.
Work on `Cn1ncc2c(N3CCCCC3)nc(NCCCO)nc21` yielded an inhibition of -2.65%.
Work on `O=C(O)c1ccc(-n2nc(-c3ccccc3)c3ccccc3c2=O)cc1` yielded an inhibition of 2.23%.
`COc1ccc(CNC(=O)c2cc(C(=O)C3CC3)c[nH]2)cc1` gave an inhibition of 5.17%.
`Cc1ccc(-c2nn(-c3ccccc3)cc2/C=C/C(=O)Nc2cccc(S(N)(=O)=O)c2)cc1` was tested, and the inhibition was 2.47%.
For `CCS(=O)(=O)Nc1ccc(C2=NN(C(C)=O)C(c3cccs3)C2)cc1` (stereo unspecified), the inhibition was 591% [above what the read-out allows, likely interference] (active).
`COc1ccc(C(=O)C2CCCN(C(=O)c3cnsn3)C2)c(C)c1` (stereo unspecified) was tested, and the inhibition was 2.56%.
In the case of `Cc1cc(=O)n2[nH]c(-c3cccc(Cl)c3)cc2n1`, the inhibition is reported as 32.4% (active).
`Clc1ccc(C=NC23CN4CN(CN(C4)C2)C3)cc1` showed an inhibition of 1.62%.
With `O=C(Cc1ccc(Br)cc1)NCCN1CCOCC1` the inhibition was 1.41%.
`CSc1cccc(NC(=S)N(C(C)C)C(C)c2ccccn2)c1` (stereo unspecified) gave an inhibition of 0.95%.
Work on `C=CCn1c(COc2ccc(F)cc2)nnc1SCC(=O)Nc1cccc(S(N)(=O)=O)c1` yielded an inhibition of 0.32%.
In the case of `Cc1cc2cc3n(c2nn1)N=C(Cl)CC3`, the inhibition is reported as 83.2% (active).
`CC(C)(C)OC(=O)C[C@@H]1C/C=C\C[C@H](CC(=O)N[C@@H](CO)Cc2ccccc2)C(=O)N[C@H](Cc2ccccc2)COC1=O` gave an inhibition of 3.41%.
In the case of `CN1CCC2(CC1)NC(=O)NC2=O`, the inhibition is reported as 0.25%.
In the case of `COc1ccc(C2CC(c3cccs3)=NN2c2ccc(F)cc2)cc1OC` (stereo unspecified), the inhibition is reported as 27.2% (active).
`C/C(=N\NC(=S)NC(C)C)c1ccc(C(C)(C)C)cc1` showed an inhibition of 2.12%.
`Cc1ccc(C)c(Cn2cnc3c(oc4ccccc43)c2=O)c1` was tested, and the inhibition was -1.54%.
In the case of `COc1ccc(C(F)(F)F)cc1N/C=C\c1nnnn1-c1ccc(C)cc1`, the inhibition is reported as 1.79%.
In the case of `COc1cccc(NS(=O)(=O)c2ccc(-c3coc(C)n3)cc2)c1`, the inhibition is reported as -2.5%.
`O=c1cc(-c2ccccc2)[nH]c2cc(F)ccc12` showed an inhibition of 5.51%.
Compound `COc1ccc2oc(C(=O)NCc3ccco3)c(C)c2c1` has an inhibition of 25.3%.
Compound `COc1ccc(CCN2CC(C(=O)OCC(=O)NCc3ccccc3Cl)CC2=O)cc1OC` (stereo unspecified) has an inhibition of -0.32%.
With `COc1ccccc1C(=O)Nc1ccc(OCC(=O)N2CCCCC2)cc1` the inhibition was 42.3% (active).
In the case of `COc1cc(OC)cc(C(=O)N[C@H](C(=O)Nc2nc3ccccc3[nH]2)C(C)C)c1`, the inhibition is reported as -0.55%.
`C=CC(=O)Nc1ccc(Nc2ccnc(Nc3ccc(N4CCN(C)CC4)cc3)n2)cc1` was tested, and the inhibition was 3.07%.
`O=C(OCC(=O)N1CCCCCC1)c1ccc(Br)c(S(=O)(=O)N2CCOCC2)c1` gave an inhibition of -1.57%.
With `Cc1nc2ccc(NC(=S)N3CCC(C)CC3)cc2nc1C` the inhibition was 5.9%.
For `COc1ccc(NC(=O)c2cccc3c2C(=O)N(CC2CCCO2)C3)cc1OC` (stereo unspecified), the inhibition was -1.34%.
`COc1ccc(C2=Nc3cc(C)ccc3OC2)cc1` was tested, and the inhibition was 17.7%.
In the case of `COC(=O)c1c(C)oc2ccc(N(C(=O)Oc3ccccc3)S(=O)(=O)c3ccccc3)cc12`, the inhibition is reported as -6.44%.
Work on `CC1CCc2c(c3ccccc3[nH]c2=O)O1` (stereo unspecified) yielded an inhibition of -0.34%.
Work on `CC(C)(C)CC(=O)Nc1nc(C(N)Cc2ccc(C(F)(F)F)cc2)cs1` (stereo unspecified) yielded an inhibition of -1.2%.
Work on `O=C(COc1ccc2ccccc2c1)N1CCN(C(=O)c2cccs2)CC1` yielded an inhibition of -0.2%.
With `O=C(O)Cc1sc(-c2ccc(C(=O)O)cc2)nc1-c1ccccc1` the inhibition was 37% (active).
For `O=C(O)CCc1nc2cc(Cl)ccc2n(Cc2ccccc2)c1=O`, the inhibition was 1.59%.
In the case of `CN(c1ccc2nc3ccccc3c(=O)n2n1)C1CCCCC1`, the inhibition is reported as 1.09%.
Work on `COc1ccc(C(C(=O)NC2CCCC2)N(CCCO)C(=O)Cn2nnc(-c3ccc(C)o3)n2)cc1` (stereo unspecified) yielded an inhibition of 0.22%.
For `COC(=O)C1C(=O)CC(C)(O)C(C(=O)OC)C1c1ccc2c(c1)OCO2` (stereo unspecified), the inhibition was 0.24%.
Compound `CN(CCOc1ccccc1)Cc1nc2cc(Cl)ccc2c(=O)[nH]1` has an inhibition of 7.42%.
`CC(C)=CCN1CCN(Cc2ccc(Oc3ncccn3)cc2)CC1CCO` (stereo unspecified) showed an inhibition of 0.18%.
`O=C1OCCN1C(=O)[C@H]1[C@H](c2ccc(Cl)cc2)C(c2cccc(Cl)c2)=NN1c1ccc(Br)cc1` was tested, and the inhibition was 57.4% (active).
With `CCOC(=O)c1sc(/N=C/Nc2nc(C)c(C(=O)OCC)s2)nc1C` the inhibition was 2.19%.
For `O=C(NC1CCN(Cc2ccccc2)CC1)c1cc(Br)c(Br)[nH]1`, the inhibition was 40% (active).
`NS(=O)(=O)c1ccc(CCNC(=O)CNC(=O)Cc2ccccc2)cc1` showed an inhibition of 4.09%.
`CC(C)(C)n1nc(Cc2cccc3ccccc23)c(C#N)c1N` showed an inhibition of -0.08%.
For `Cc1nc2c(-c3ccccc3)c(C)[nH]n2c(=O)c1Cl`, the inhibition was 47.5% (active).
`O=C(O)C(=Cc1ccccc1[N+](=O)[O-])c1ccccc1` gave an inhibition of 3.82%.
`CCOC(=O)Cc1ncccc1C(=O)Nc1ccc(OC)cc1` gave an inhibition of -0.27%.
Compound `Cc1coc2cc3oc(=O)c(CCC(=O)O)c(C)c3cc12` has an inhibition of 16.5%.
`CC(C)Cn1c(N)c(C(=O)COC(=O)C2CCCN2C(=O)c2cccs2)c(=O)n(C)c1=O` (stereo unspecified) gave an inhibition of 2.37%.
For `COc1ccc(-c2nc3cc(C)ccn3c2NC2CCCCC2)cc1SC1CCCCC1`, the inhibition was 27.2% (active).
Compound `CCOC(=O)CN(C(=O)COc1nc(C)cc(C)c1C#N)c1ccc(Cl)cc1` has an inhibition of 0.17%.
`COc1cc(OC)c(C(=O)OC(C)C(=O)Nc2cc(C(F)(F)F)ccc2Cl)cc1OC` (stereo unspecified) was tested, and the inhibition was -1.34%.
For `O=C(Nc1ncc2c(n1)-c1ccccc1OC2)c1ccc(Cl)cc1`, the inhibition was 97.1% (active).
For `O=c1c2[nH]c3ccc(Cl)cc3c2ncn1Cc1ccccn1`, the inhibition was -2.42%.
For `CCN1CCc2c(C#N)c(NCc3ccccc3)nc(NCCO)c2C1`, the inhibition was 33.9% (active).
For `CN(CCc1ccccn1)C(=O)CCC1CCCN(Cc2ccccc2OC(F)F)C1` (stereo unspecified), the inhibition was 5.01%.
`COc1ccc(OCCNC(=O)c2cc(C3CC3)nc3c2cnn3C(C)C)cc1` gave an inhibition of 7.43%.
Work on `O=C(CN(Cc1ccc(Br)cc1)S(=O)(=O)c1ccccc1)NCc1ccncc1` yielded an inhibition of 3.05%.
With `COc1ccccc1CNC(=O)Cn1c(=O)oc2cc(Cl)ccc21` the inhibition was -1.01%.
For `COc1ccc(-c2ccc(CCC(=O)O)n2NC(=O)c2ccc(C(C)(C)C)cc2)cc1`, the inhibition was 3.01%.
In the case of `C=CCn1c(SCc2nnc(-c3ccccc3)o2)nnc1C(O)c1ccccc1` (stereo unspecified), the inhibition is reported as 1.46%.
`CCN(CC)CCNCc1ccc(OCc2ccc(Cl)nc2)c(OC)c1` gave an inhibition of -0.85%.
`O=C(NCCN1CCOCC1)c1cc(Sc2cccc(Cl)c2)nc2ccccc12` gave an inhibition of -0.13%.
`CC(=O)c1ccc(NC(=O)CSc2nc3ccccc3c(=O)n2CCCN2CCOCC2)cc1` showed an inhibition of -0.35%.
`Cc1cc(C(=O)CC#N)c(C)n1-c1c(C)n(C)n(-c2ccccc2)c1=O` showed an inhibition of 2.39%.
`O=C(NCc1cccnc1)c1cc(S(=O)(=O)N2CCOCC2)c(Cl)cc1Cl` showed an inhibition of -0.2%.
`COc1cc(CN2CCCN(C)CC2)c([N+](=O)[O-])cc1OC` was tested, and the inhibition was 2.5%.
In the case of `O=C1c2ccccc2-c2ccccc2NC1O` (stereo unspecified), the inhibition is reported as -1.24%.
For `CCC(C)N(C(=O)COC(=O)C1C(C(=O)OC)=C(C)NC(C)=C1C(=O)OC)C1CCS(=O)(=O)C1` (stereo unspecified), the inhibition was 74.9% (active).
With `CCOC(=O)COc1ccc(Cl)cc1C1NC(=O)NC(C)=C1C(C)=O` (stereo unspecified) the inhibition was 0.97%.
`C[C@@H]1CN([C@@H](C)CO)C(=O)CCCn2nncc2CO[C@@H]1CN(C)S(=O)(=O)c1ccc(-c2ccccc2)cc1` was tested, and the inhibition was -2.99%.
With `O=C(COC(=O)c1ccc2ncsc2c1)Nc1ccc(Cl)cc1` the inhibition was 0.06%.
Work on `Cc1ccc(SCC(=O)NNC(=O)c2ccc(S(C)(=O)=O)cc2)cc1` yielded an inhibition of 0.63%.
With `Cn1c(-c2ccco2)nc2cc3ccccc3cc21` the inhibition was 81.7% (active).
Work on `COc1ccc2c(c1)OC(O)(C(F)(F)C(F)F)CC2=O` (stereo unspecified) yielded an inhibition of -0.78%.
For `Cc1ccccc1-c1csc(C(O)c2cccc(Cl)c2)n1` (stereo unspecified), the inhibition was -4.41%.
With `C[C@H]1CN([C@@H](C)CO)C(=O)c2cc(Br)cnc2O[C@H]1CN(C)S(=O)(=O)c1cccs1` the inhibition was 27.8% (active).
`Cc1c(CCC(=O)N[C@@H](CC(C)C)C(=O)O)c(=O)oc2c(C)c3oc4c(c3cc12)CCCC4` showed an inhibition of 13.8%.
With `CC(=O)c1sc2nc(SCC(=O)N3CCCCC3)[nH]c(=O)c2c1C` the inhibition was 30.5% (active).
In the case of `CCN(CC)c1ncnc2c1ncn2[C@H]1CN(Cc2cccs2)C[C@@H](CO)O1`, the inhibition is reported as 1.17%.
Compound `CC1(C)Cc2c(sc3nc(SCC(=O)NCc4ccccc4)n(-c4ccccc4)c(=O)c23)CS1` has an inhibition of 1.67%.
`C=CC[C@@H](CC(=O)N[C@@H](CO)Cc1ccccc1)C(=O)N[C@H](COC(=O)[C@H](CC=C)CC(=O)OC(C)(C)C)Cc1ccccc1` was tested, and the inhibition was 3.8%.
